Compounds with a hit are over-represented: about 4.5% of the library has one in this group of screens.
hcDAF12 agonist – H. contortus DAF-12 nuclear receptor activators, primary screen, cell-based, luminescence, HEK293, lit1-tk-luc reporter; activation, % at 6.8 µM; 1.4% of 370,000 active; HEK293 hcDAF-12 lit1-tk-luc reporter; 0% DMSO, 100% Δ7-dafachronic acid;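 active means activation above the mean of all tested compounds plus 3 SD, cut at about 5.5% in these data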;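 further: 100% = response to 3 µM Δ7-dafachronic acid high control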
DAX1 inh-1 – DAX1 (NR0B1) inhibitors, primary screen, cell-based, HEK293, Gal4-DAX1, luciferase luminescence; 0.99% of 340,000 active; Nuclear receptor subfamily 0 group B member 1 (Homo sapiens), P51843; AID 504766, 2011; HEK293 Gal4-DAX1 luciferase reporter; inhibition, % at 6.75 µM;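 active means inhibition above the mean over all tested compounds plus 3 SD, cut at about 4.2% in these data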;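 further: 0% = DAX1-transfected cells with DMSO and 100% = empty-vector control cells with DMSO; inhibition shows as a rise in luminescence from relieved DAX1 repression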
Target sequence (P51843 207-470 limits assumed): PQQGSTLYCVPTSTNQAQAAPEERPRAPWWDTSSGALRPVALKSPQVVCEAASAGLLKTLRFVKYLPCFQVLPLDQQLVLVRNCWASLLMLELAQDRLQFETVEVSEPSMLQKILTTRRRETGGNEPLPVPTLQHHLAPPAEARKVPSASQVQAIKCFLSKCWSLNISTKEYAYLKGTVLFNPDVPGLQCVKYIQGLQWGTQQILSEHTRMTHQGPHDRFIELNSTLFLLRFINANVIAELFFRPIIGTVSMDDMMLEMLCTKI
GAA850 FXN act – FXN promoter activators, primary screen, cell-based, luciferase luminescence, HEK293 lucGAA850 | HEK293 lucGAA850 FXN promoter luciferase reporter, 24 h; percent of 10 µM SAHA response | activation, % at 6 µM | 0.56% of 360,000 active;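 active means activation above the average of all compounds screened plus 3 SD, cutoff fixed separately per campaign, cut at about 7.5% in these data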;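 further: 0% = DMSO wells and 100% = 10 µM SAHA wells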
DAX1 inh-2 – DAX1 (NR0B1) inhibitors on StAR promoter, primary screen, cell-based, luminescence, SF-1 (NR5A1), full-length DAX-1. AID 652010, 2013. HEK293T StAR-luciferase reporter, SF-1/DAX-1 repression relief. 1.1% of 370,000 active. inhibition, % at 6.8 µM;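 active means inhibition above the mean over all tested compounds plus 3 SD, cut at about 3.6% in these data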;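 further: 0% = DAX-1 cells with DMSO and 100% = cells lacking DAX-1 with DMSO; higher inhibition means more luminescence from relief of DAX-1 repression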
ssDAF-12 act – S. stercoralis DAF-12 nuclear receptor activators, primary screen, cell-based, luminescence, HEK293, GRIP1 co-expression, lit1-tk-luc; activation, % at 6.8 µM; Nuclear hormone receptor DAF-12 (Strongyloides stercoralis); HEK293 ssDAF-12/GRIP1 lit1-tk-luc reporter; % of 3 µM dafachronic acid response; 1% of 370,000 active;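 active means activation above the mean over all tested compounds plus 3 SD, cut at about 0.9% in these data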;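 further: 0% = DMSO-only wells and 100% = 3 µM delta7-dafachronic acid wells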
hgDAF12 agonist – H. glycines DAF-12 receptor agonists, primary screen, cell-based, luminescence, HEK293, GAL4 fusion, UAS-luciferase; Nuclear hormone receptor DAF-12 (Heterodera glycines), GAL4 fusion; HEK293 GAL4-hgDAF12 UAS-luciferase reporter, agonist luminescence; normalized to butyrate control; activation, % at 6.8 µM; 1.8% of 370,000 active; AID 687014, 2013;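 active means activation above a cutoff set at the mean of all screened compounds plus 3 SD, cut at about 10% in these data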;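 further: 0% = DMSO wells and 100% = sodium butyrate wells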
GAA30 FXN cntr – GAA30 FXN promoter activators, confirmation, counter-screen for GAA850 frataxin promoter activator project, cell-based, luminescence, HEK293, lucGAA30, triplicate. shares compounds with GAA850 FXN act. HEK293 lucGAA30 FXN promoter luciferase, 24 h; DMSO = 0%, 5 µM ipriflavone = 100%. activation, % at 6 µM. 66% of 1,900 active. AID 588350, 2011;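 active means mean activation above the mean of solvent-only control wells plus 3 SD, cut at about 22% in these data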;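 further: counterscreen of GAA850 promoter hits where activity marks nonselective or luminescence artifacts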
GAA850 confirm – FXN GAA850 promoter activators in reporter cells, confirmation, cell-based, luminescence, HEK293 lucGAA850, triplicate; AID 588351, 2011; 86% of 1,900 active; activation, % at 6 µM; HEK293 lucGAA850 FXN promoter luciferase reporter, 24 h; 100% = activation by SAHA; shares compounds with GAA850 FXN act;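 active means mean activation above a set limit taken from the primary screen, cut at about 8% in these data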;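 further: 0% = DMSO wells and 100% = 10 µM SAHA wells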
Active calls of the source: *; / = not tested or not shown.

SMILES	hcDAF12 agonist	DAX1 inh-1	GAA850 FXN act	DAX1 inh-2	ssDAF-12 act	hgDAF12 agonist	GAA30 FXN cntr	GAA850 confirm
CCc1ccc(Nc2nnc(SCC(=O)NC(=O)c3cccn3C)s2)cc1	2	1	3	0	-1	0	/	/
CCOC(=O)N1CCC(NC(=O)c2ccc3c(c2)N=C(CC)c2cc(C)ccc2S3)CC1	-3	-2	-5	-2	-2	-2	/	/
O=C(Cn1ncc(Cl)c(Cl)c1=O)Nc1ccc2c(c1)OCO2	-1	2	11*	-3	-1	-1	8	12*
COc1ccc2c(C)cc(SCC(=O)c3ccc4c(c3)OCO4)nc2c1	4	-1	1	0	3.4*	5	/	/
CCOC(=O)c1c(C)oc2c1c1c(c3ccccc32)OCN(Cc2cccnc2)C1	/	0	0	/	/	/	/	/
C/C(=N\N=C\c1ccccc1F)c1nnn(-c2nonc2N)c1C	1	2	10*	2	0	7	88*	31*
O=C(Nc1nnc(Cc2ccc(Cl)cc2)s1)C1CCCO1 (stereo unspecified)	-1	2	2	1	-2	-2	/	/
COc1ccc(C(=O)/C=C/Sc2nc3ccccc3o2)cc1	-1	4	9.8*	-1	-1	-2	5	5
O=C(Nc1ccc(-c2ccccc2)cc1)c1ccccc1	-1	-2	-1	0	-1	-2	/	/
Cc1ccc(NC(=O)C2CCCN(c3ncccn3)C2)cc1F (stereo unspecified)	2	1	7.6*	3	1	12*	113*	32*
COCCn1c(SCC(=O)Nc2ccccc2OC)nc2c([nH]c3ccccc32)c1=O	4	-1	8.0*	-2	0	0	14	7.9*
COc1ccc(C(=O)CC(=O)c2ccccc2O)cc1	5	2	5	2	0	11*	/	/
C=CCN1[C@H](Cc2ccccc2)COc2cc(N3CCSCC3)ccc2S1(=O)=O	-2	/	/	-2	-2	3	/	/
COc1ccc(Nc2nnc(SCC(=O)NC3CC3)s2)cc1	0	-1	1	0	-1	-2	/	/
O=C(N/N=C/c1ccccn1)c1cc(C2CC2)[nH]n1	1	1	7.6*	1	-1	10	106*	38*
CNC(=O)Nc1ccc(Cl)cc1	0	0	2	0	0	0	/	/
CN(C)c1ccc(Cc2cc3c(O)ccc(O)c3cc(Cc3ccc(N(C)C)cc3)c2=O)cc1	2	-1	14*	-1	-1	1	16	23*
Cc1c(Cl)cccc1N=Cc1ccc([N+](=O)[O-])s1	0	0	9.2*	1	-1	1	6	6
S=C(Nc1ccccn1)c1ccccn1	4	1	15*	1	0	4	104*	43*
O=C(OC12CCCN(C1)/C(=C/c1cccc(Cl)c1)C2)C1CCCCC1 (stereo unspecified)	1	/	/	-1	-1	0	/	/
COc1cc(OC)nc(Nc2nc(C(N)CCc3ccccc3)cs2)n1 (stereo unspecified)	-2	/	9.0*	-1	-2	0	21	17*
CCc1ccc(NC(=O)c2cc(-c3ccc(F)cc3)on2)cc1	-2	2	2	0	-2	0	/	/
CC[C@@]12C(=O)N(c3ccc(C)cc3)C(=O)N1[C@H](c1cccc(C)c1)[C@@H]1C(=O)N(Cc3ccccc3)C(=O)[C@@H]12	-1	1	8.4*	1	-1	0	23*	12*
O=C(CSc1nnc(-c2cccnc2)n1Cc1ccco1)Nc1ccc(Cl)c(Cl)c1	-4	/	/	-1	-1	-1	/	/
CC[C@@H](CCCc1ccc(F)cc1)CN(Cc1ccc(OC)cc1)S(=O)(=O)c1ccc(C)cc1	0	/	/	0	-1	0	/	/
SMILES	hcDAF12 agonist	DAX1 inh-1	GAA850 FXN act	DAX1 inh-2	ssDAF-12 act	hgDAF12 agonist	GAA30 FXN cntr	GAA850 confirm
NC(=O)CC1C(=O)N(c2ccccc2)C(=S)N1NC(=O)c1ccccc1 (stereo unspecified)	3	0	8.9*	1	0	6	77*	20*
NC(=O)C1=CC2C3C=CC2(O)C(=O)OC3O1 (stereo unspecified)	1	-1	8.3*	-1	-1	-4	-28	16*
Cc1cc(OC(C)C(=O)N(Cc2ccco2)C2CCS(=O)(=O)C2)ccc1Cl (stereo unspecified)	/	-1	12*	/	/	/	9	5
Cc1nc(N2CCN(c3ccccn3)CC2)c2c(C)c(C(=O)Nc3ccc(F)cc3F)sc2n1	0	1	1	0	-1	1	/	/
CC[C@@]1(C(=O)OC)N[C@H](CN(C)C(=O)Nc2ccc(F)cc2)[C@@H]2C(=O)N(Cc3ccccc3)C(=O)[C@@H]21	0	-1	9.6*	0	0	1	38*	18*
COC(=O)C1=C(C)N(Cc2ccc(C(F)(F)F)cc2)C(=NCc2ccccc2C(F)(F)F)NC1c1cccc(Cl)c1 (stereo unspecified)	1	/	/	1	0	6	/	/
